We go through 21 compounds from PubChem BioAssay (NCI).

This is part of a sample that, as a whole, favours compounds with a hit. Of some 83,000 tested, about 20% had one in any assay.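 Each cell line was grown in a 96-well plate and treated with one concentration of compound for 48 hours. Values below 10 were considered active.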 A number with no mark means an inactive call. Activity calls are given as the source filed them.

What all share (assay): NCI-60 one-dose screen, 48 h (100 = growth as untreated, 0 = no growth, -100 = all killed)
Conditions in all cases: 10 µM unless noted

In assay [1] the test system is T-47D breast.
In assay [2] the test system is MDA-MB-435 melanoma.
Assay [3] has as its system SW-620 colon.
In assay [4] the test system is MCF7 breast.
In assay [5] the test system is HCT-116 colon.
The subject of assay [6] is KM12 colon.
In assay [7] the test system is HCC-2998 colon.

With `Nc1ncnc(Nc2ccccc2)n1`, the growth in assay [1] was 96.3%; in assay [2] it was 107%; in assay [3], 101%; in assay [4], 101%; in assay [5], 118%; in assay [6] it was 120%.
`CN(C)c1ncnc2c1cnn2C`: the growth was 88.2% in assay [1]; 103% in assay [2]; 98.7% in assay [3]; 94% in assay [4]; 105% in assay [5]; 98% in assay [7]. The growth in assay [6] is 104%.
`CC1(C)CC(=O)C=C(N)C1`: the growth is 141% in assay [1]; 99.2% in assay [2]; 96% in assay [3]; 160% in assay [4]; 102% in assay [5]; 45.4% in assay [7]. The growth in assay [6] was 124%.
Take `C=CCC(OC(C)=O)c1ccc(C(C)C)cc1` (stereo not drawn): the growth is 115% in assay [1]; 124% in assay [2]; 107% in assay [3]; 113% in assay [4]; 110% in assay [5]; 103% in assay [7]. Moreover, in assay [6], the growth was 114%.
On to `Oc1cccnc1CN1CCCC1`, for which the growth in assay [1] is 95.2%; in assay [2] it was 107%; in assay [3], 105%; in assay [4], 93.9%; in assay [5] it was 116%; in assay [6], 113%.
Take `Cc1cccc(-[n+]2noc(N)n2)c1`: the growth was 59% in assay [1]; 83.7% in assay [2]; 86.3% in assay [3]; 76% in assay [4]; 82.2% in assay [5]; 79% in assay [7]. In addition, the growth in assay [6] is 70.2%.
For the compound `NC(=S)c1c(N)n(C2OC(CO)C(O)C2O)c2ncnc(N)c12` (stereo not drawn), the growth in assay [1] is -48.2% (active); in assay [2], -46.6% (active); in assay [3] it was -18.3% (active); in assay [4] it was -11.6% (active); in assay [5], 5.32% (active); in assay [7] it was 3.23% (active). Also, the growth in assay [6] is -6.52% (active).
With `COc1ccc(Br)c2c1C(=O)CC2`, the growth in assay [1] is 133%; in assay [2], 116%; in assay [3] it was 123%; in assay [4], 107%; in assay [5], 108%; in assay [7] it was 113%. For the same compound, in assay [6], the growth is 117%.
Take `O=C(CCl)Oc1ccc([N+](=O)[O-])cc1`: the growth in assay [1] was 105%; in assay [2], 107%; in assay [3], 113%; in assay [4], 99.5%; in assay [5], 110%; in assay [7], 102%. Besides, the growth in assay [6] is 107%.
On to `CCOC(=O)C(=O)CC(=O)c1ccccc1`, for which the growth in assay [1] is 105%; in assay [2], 106%; in assay [3], 98.4%; in assay [4], 96.7%; in assay [5] it was 97.9%; in assay [7], 101%. Moreover, in assay [6], the growth was 96.3%.
With `Cn1/c(=N\N=C\c2ccccc2OCCO)sc2ccccc21`, the growth is 79.3% in assay [1]; 107% in assay [2]; 109% in assay [3]; 76.9% in assay [4]; 98.8% in assay [5]; 110% in assay [7]. The growth in assay [6] was 92.2%.
Consider `O=C1C=C[C@H](O)[C@@]2(CO)O[C@@H]12`, for which the growth in assay [1] was 94.2%; in assay [2] it was 77%; in assay [3] it was 13.9%; in assay [4], 42.9%; in assay [5] it was 19.9%; in assay [6] it was 98.4%.
With `CCOc1ccc(NC(=S)N2CCC(CCCC3CCN(C(=S)Nc4ccc(OCC)cc4)CC3)CC2)cc1`, the growth in assay [1] is 67.8%; in assay [2] it was 90.4%; in assay [3] it was 98.3%; in assay [4], 84.1%; in assay [5], 84.5%; in assay [7], 85.6%. In addition, the growth in assay [6] was 90.6%.
For `NC(=S)N/N=C/c1ccc(Cl)cc1`, the growth in assay [1] was 86.8%; in assay [2], 110%; in assay [3] it was 113%; in assay [4] it was 93.4%; in assay [5] it was 100%; in assay [7], 96.2%. In addition, the growth in assay [6] was 113%.
As for `CCCCOC(=O)c1ccc(NC(=O)CCl)cc1`, the growth in assay [1] is 47.2%; in assay [2], 75.9%; in assay [3], 25.8%; in assay [4] it was 22.8%; in assay [5], 4.07% (active); in assay [7], 101%. Besides, the growth in assay [6] was 84.7%.
As to `C1Cc2onc(-c3noc4c3CCC4)c2C1`, the growth in assay [1] was 108%; in assay [2], 113%; in assay [3] it was 123%; in assay [4], 99.2%; in assay [5], 108%; in assay [7], 115%. Further, the growth in assay [6] was 106%.
`O=Cc1c(O)c2ccccc2[nH]c1=O`: the growth in assay [1] was 106%; in assay [2], 118%; in assay [3], 93.8%; in assay [4] it was 95.7%; in assay [5] it was 89.4%; in assay [6] it was 139%.
With `CCOC(=O)/C(C)=C\c1ccc(OC)c(OC)c1`, the growth in assay [1] is 90.2%; in assay [2], 102%; in assay [3] it was 106%; in assay [4], 101%; in assay [5], 94.2%; in assay [7], 103%. The growth in assay [6] is 102%.
Consider `CN=S(=O)(OCCCCCOS(=O)(=NC)c1ccc(C)cc1)c1ccc(C)cc1` (stereo not drawn), for which the growth was 88.5% in assay [1]; 91.9% in assay [2]; 84.9% in assay [3]; 87.6% in assay [4]; 75.2% in assay [5]; 91.5% in assay [7]. The growth in assay [6] is 98.2%.
Regarding `Nc1cccc2cccc(O)c12`, the growth in assay [1] is 102%; in assay [2], 108%; in assay [3], 67.4%; in assay [4], 79.9%; in assay [5], 78.8%; in assay [7] it was 95.8%. In assay [6], the growth was 128%.
For the compound `O=C(OCC1CCCO1)c1ccc([N+](=O)[O-])cc1` (stereo not drawn), the growth in assay [1] is 84.8%; in assay [2], 109%; in assay [3] it was 91.8%; in assay [4], 95.6%; in assay [5] it was 103%; in assay [7] it was 117%. The growth in assay [6] was 109%.
